Rows were chosen to be rich in hits. Some 7% of all compounds tested hit in one or more screens of this group.
ATXN viability – Viability Counterscreen for Primary qHTS for Inhibitors of ATXN expression; S2 cells (HEK-293 line with an ATXN2-luciferase reporter) viability, CellTiter-Fluor protease fluorescence, 24 h; Potency, µM (doses to about 56.7 µM), usual class: cytotoxic; hit rate 0.49% among 400,000; note: nearly all actives have a fitted effect of over 40% in size
ATXN2 expr inh – Primary qHTS for Inhibitors of ATXN expression | Potency, µM (series often up to 57 µM), actives largely listed as inhibitors | hit rate 0.72% among 360,000 | AID 1745845, 2022 | HEK-293 ATXN2-luciferase reporter, luminescence, 24 h; note: nearly all actives have a fitted effect of over 55% in size
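qHTS (up to 57 uM final) was run with 24 h compound exposure of reporter cells at 37 °C. Each well was multiplexed: SteadyGlo luminescence measured ATXN2-luciferase expression after a fluorogenic Gly-Phe-AFC viability readout (25 uM final).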
a7 integrin act – qHTS for Activators of Integrin-Mediated Alleviation for Muscular Dystrophy; AID 624291, 2012; Potency, µM (series often up to 38.3 µM), hits mostly activators; alpha7betagal myoblasts, beta-gal FDG fluorescence, 48 h; hit rate 0.064% among 350,000; note: nearly all actives have a fitted effect of over 60% in size
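Alpha7betagal+/- myoblasts (passage 13) were plated 16-24 hr, then exposed to compounds (1:260 dilution of DMSO stock) for 48 hours at 37C. After MPER lysis, β-galactosidase reporter activity was read as FDG fluorescence (ex 480/em 540) after 30 minutes.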
DRD3 antagonist – qHTS of D3 Dopamine Receptor Antagonist: qHTS; D(3) dopamine receptor (Homo sapiens), P35462; D3R cells, DiscoveRx beta-arrestin luminescence, antagonist mode; active compounds read low; max response, negative = inhibition, %; hit rate 2.5% among 360,000; AID 652054, 2013; in the data active = max response below about -50%; inconclusive = no clear call, values can overlap the other calls
Target sequence (P35462 whole entry, looked up): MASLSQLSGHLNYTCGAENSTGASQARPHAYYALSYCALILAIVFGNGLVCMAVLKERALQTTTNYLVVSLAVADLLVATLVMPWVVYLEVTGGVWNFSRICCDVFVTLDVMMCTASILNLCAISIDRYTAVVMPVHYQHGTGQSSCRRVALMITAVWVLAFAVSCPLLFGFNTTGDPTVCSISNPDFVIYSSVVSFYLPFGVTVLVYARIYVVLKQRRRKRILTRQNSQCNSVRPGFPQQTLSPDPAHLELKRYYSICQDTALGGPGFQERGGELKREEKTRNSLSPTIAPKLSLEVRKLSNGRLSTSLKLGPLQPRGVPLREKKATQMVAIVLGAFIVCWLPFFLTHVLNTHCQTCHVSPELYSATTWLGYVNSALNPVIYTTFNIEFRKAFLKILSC
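Cells plated overnight at 1500 cells/well, then exposed to library compounds with dopamine controls for 90 minutes at 37 degrees C. DiscoveRx reagent added for 30–60 minutes at room temperature; luminescence read, quantitative HTS format.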
DRD3 agonist – qHTS of D3 Dopamine Receptor Agonist: qHTS; D3R DiscoveRx beta-arrestin cells, luminescence, 90 min; max activation, %; hit rate 0.58% among 410,000; AID 652048, 2013; in the data active = max activation above about 30%
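Agonist-mode cell screen: cells plated at 1500/well and incubated overnight at 37 °C, then exposed to library compounds for 90 min at 37 °C. Detection reagent was added for 30–60 min at room temperature, and luminescence was read.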
IL-1B inflam inh – qHTS for Inhibitors of Inflammasome Signaling: IL-1-beta AlphaLISA Primary Screen | THP-1 LPS/ATP IL-1B secretion, AlphaLISA, 16 h; active compounds read low | activity change, % at 57.5 µM | hit rate 4.7% among 360,000 | AID 743279, 2014; in the data active = activity change below about -50%; inconclusive = mostly about -30% to -49%
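THP-1 cells pretreated 1 hr with compounds (up to 57.5 uM final), then stimulated with LPS (250 ng/mL final) plus ATP (1.25 mM final); secreted IL-1B measured by AlphaLISA after 16 hr, decreased signal indicating inhibition.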
Large screens that a line does not name were inactive. Unless noted, calls come from the whole dose curve; as a rule, active = well fitted curve in the direction sought with a large enough effect; inconclusive = small, poorly fitted or top-dose-only effect, or another doubt; inactive = no such curve, though single readings can be large; an effect the other way counts as inactive or inconclusive.

CCCc1nnc(SCC(=O)Nc2ccccc2F)o1	a7 integrin act inconclusive (no result: ATXN viability)
COc1cccc(CNc2nc3ccccc3n2C)c1O	a7 integrin act inconclusive, DRD3 antagonist -56.7, IL-1B inflam inh inconclusive
COc1ccc(Cc2nn3c(-c4ccccc4Br)nnc3s2)cc1	IL-1B inflam inh -85
Cc1ccc(NC(=O)c2ccc3c(c2)OCCO3)cc1S(=O)(=O)Nc1cccc(Cl)c1	ATXN viability inconclusive, IL-1B inflam inh -57
O=C1C(Cl)=C(NCCCO)C(=O)c2ccccc21	none
O=C1C2C3C=CC(C3)C2C(=O)N1Nc1ccc([N+](=O)[O-])cc1[N+](=O)[O-] (centres undefined)	DRD3 antagonist inconclusive
COc1ccc(OC)c(NC(=O)C2CC(=O)N(CCc3ccccc3)C2)c1 (centres undefined)	ATXN viability inconclusive
CCOC(=O)Cc1csc(NC(=O)CSc2nc(=O)[nH]c3c2CCC3)n1	IL-1B inflam inh -90
CC1CCCN(C(=O)c2nn(C)c3c2CSc2ccccc2-3)C1 (centres undefined)	none
Cc1ccnc2c1ccc1cccnc12	ATXN viability inconclusive, ATXN2 expr inh inconclusive, DRD3 antagonist -95, IL-1B inflam inh -86
Cc1n[nH]c(C)c1CCCCOc1ccccc1F	IL-1B inflam inh inconclusive
Cc1cc(NS(=O)(=O)c2ccc(NC(=O)C(F)(F)F)cc2)nc(C)n1	DRD3 agonist 30
Cc1cccc(CSC2=CS(=O)(=O)c3ccccc3N2)c1	none
CC(NC(=O)CNC(=O)c1sc2ccccc2c1Cl)c1cccnc1 (centres undefined)	IL-1B inflam inh -50.7
Cc1ccc(CCNC(=O)C2CCCN(S(C)(=O)=O)C2)cc1 (centres undefined)	a7 integrin act inconclusive
CCOC(=O)C(C)Oc1cccc2c(=O)n(CC(=O)NCc3ccco3)ccc12 (centres undefined)	IL-1B inflam inh -54
Cc1cc(NS(=O)(=O)c2ccc(NC(=S)NC(=O)c3cccnc3)cc2)no1	DRD3 antagonist -51
CCN(CC(=O)Nc1ccc(NC(C)=O)cc1)CC(=O)Nc1cccc2ccccc12	none (no result: ATXN2 expr inh)
Cc1ccc2c(CC(=O)OC(C)C(=O)NCc3ccc4c(c3)OCO4)coc2c1 (centres undefined)	ATXN viability inconclusive
O=C(Nc1ccc(C(=O)N2CCCc3ccccc32)cc1)c1cccs1	ATXN viability inconclusive, IL-1B inflam inh -80
Cc1ccc(-n2ncc3c(NNC(=O)c4ccccc4C)ncnc32)cc1	none (no result: a7 integrin act, DRD3 antagonist, IL-1B inflam inh)
O=C1NN=C(c2ccc(Br)cc2)CC1c1ccc(Cl)cc1 (centres undefined)	IL-1B inflam inh -85
COc1ccc(OC)c(/C=C/C(=O)Oc2ccc(C(C)=O)cc2)c1	none
COc1ccccc1-c1cn[nH]c1-c1ccc(OCc2ccccc2)cc1O	IL-1B inflam inh -99
Cc1onc(-c2ccccc2)c1C(=O)Nc1nc(-c2ccccc2)cs1	DRD3 antagonist -56
CC(CN1CCCCC1)OC(=O)C(C)(c1ccccc1)c1ccccc1 (centres undefined)	ATXN viability inconclusive, DRD3 antagonist -53.3
CCCc1[nH]nc2c1C(c1ccc(O)c(OC)c1)C(C#N)=C(N)O2 (centres undefined)	ATXN viability inconclusive, IL-1B inflam inh -66.9
CCCCCCCCCn1ccc(=N)cc1	ATXN2 expr inh 2.1µM, IL-1B inflam inh -94
CCCCn1nnnc1C(c1cc2ccccc2o1)N(C)CCc1ccccc1 (centres undefined)	none (no result: a7 integrin act)
CCCC(=O)Nc1cc2nn(-c3ccc(OC)cc3)nc2cc1C	DRD3 agonist 42.6 (no result: a7 integrin act, DRD3 antagonist, IL-1B inflam inh)
O=C1N[C@@H](Cc2ccccc2)COC(=O)[C@@H](Cc2ccc(F)cc2)CC/C=C/C[C@H]1CC(=O)N(CCO)Cc1ccccc1	ATXN viability 22µM, ATXN2 expr inh inconclusive
COC(=O)c1c(NC(=O)CCl)sc(C(=O)N2CCOCC2)c1C	ATXN viability inconclusive, IL-1B inflam inh -98
